Data on 64 compounds can be found in PMC4336329 (PLoS ONE, 2015).

In all, about 310,000 compounds went through this assay and about 14,000 (4.5%) showed an effect of 50% or more. The effect is printed as a negative number. What follows is part of a selection rich in strong results, with near analogues and random picks from the rest.
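Also: peak tail current of the secondary pulse compared with the same well before compound.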

This assay deals with human ether-à-go-go-related gene (hERG) potassium channel (human, UniProt Q12809). Nature of the assay: primary screen, population patch clamp on CHO cells stably expressing hERG; higher = less effect of the substance.
Chain of human ether-à-go-go-related gene (hERG) potassium channel (Q12809 whole entry, looked up): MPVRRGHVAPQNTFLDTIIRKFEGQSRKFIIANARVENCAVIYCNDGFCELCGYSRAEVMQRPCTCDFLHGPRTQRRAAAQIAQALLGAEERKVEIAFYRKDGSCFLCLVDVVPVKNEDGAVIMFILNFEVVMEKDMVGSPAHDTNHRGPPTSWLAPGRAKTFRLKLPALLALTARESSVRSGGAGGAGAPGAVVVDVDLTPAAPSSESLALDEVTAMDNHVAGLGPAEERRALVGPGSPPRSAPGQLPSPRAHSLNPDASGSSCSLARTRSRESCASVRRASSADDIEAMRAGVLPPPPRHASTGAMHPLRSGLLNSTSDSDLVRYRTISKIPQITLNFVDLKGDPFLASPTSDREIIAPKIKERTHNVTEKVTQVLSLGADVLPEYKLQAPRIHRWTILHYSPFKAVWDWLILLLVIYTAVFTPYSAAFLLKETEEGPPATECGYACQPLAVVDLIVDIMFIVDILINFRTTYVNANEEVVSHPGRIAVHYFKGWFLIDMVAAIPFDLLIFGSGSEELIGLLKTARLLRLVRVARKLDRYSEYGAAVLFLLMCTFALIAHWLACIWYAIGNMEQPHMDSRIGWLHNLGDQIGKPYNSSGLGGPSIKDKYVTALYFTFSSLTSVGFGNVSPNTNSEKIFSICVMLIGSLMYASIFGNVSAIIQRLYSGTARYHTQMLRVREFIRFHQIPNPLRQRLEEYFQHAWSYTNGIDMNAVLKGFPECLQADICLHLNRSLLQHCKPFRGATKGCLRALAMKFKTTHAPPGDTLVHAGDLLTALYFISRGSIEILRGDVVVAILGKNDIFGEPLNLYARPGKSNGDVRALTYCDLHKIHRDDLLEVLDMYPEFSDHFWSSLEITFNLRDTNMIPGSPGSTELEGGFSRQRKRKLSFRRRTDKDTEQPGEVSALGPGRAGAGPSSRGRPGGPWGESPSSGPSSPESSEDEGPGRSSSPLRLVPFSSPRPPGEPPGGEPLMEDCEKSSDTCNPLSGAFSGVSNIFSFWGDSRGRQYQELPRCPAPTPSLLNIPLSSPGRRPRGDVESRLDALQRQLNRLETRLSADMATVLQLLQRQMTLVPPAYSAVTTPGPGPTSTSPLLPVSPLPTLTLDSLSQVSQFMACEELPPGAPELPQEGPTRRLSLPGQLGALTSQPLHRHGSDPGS
For the compound `O=C(NCC12CC3CC(C1)CC(CNC(=O)N1CCCC1)(C3)C2)N1CCCC1`, the “hERG current change (%, negative = inhibition) at 10uM” value was -3.73%.

`CCOc1ccc(-c2cnc(NCc3cccc4ccccc34)n2CCOC)cc1.O=C(O)C(=O)O`: the “hERG current change (%, negative = inhibition) at 10uM” value is reported as -58.8%.

In the case of `CCSC(C)CC1C/C(=N/O)c2c(CC)noc2C1` (stereo not shown), the “hERG current change (%, negative = inhibition) at 10uM” value is reported as -24.2%.

Take `CCCC(=O)Nc1ccc(Cl)c(NC(=O)c2ccc([N+](=O)[O-])cc2Cl)c1`: the “hERG current change (%, negative = inhibition) at 10uM” value is reported as -51.2%.

`OC1(C(F)(F)F)CC(c2ccc3ccccc3c2)=NO1` (stereo not shown): the “hERG current change (%, negative = inhibition) at 10uM” value is 4.45%.

In the case of `CC(=O)Nc1ccc(S(=O)(=O)N(C)c2ccc(O)cc2)cc1`, the “hERG current change (%, negative = inhibition) at 10uM” value was 2.53%.

With `CCOc1ccc(-n2c(=O)cc(N3CCN(c4ccc(F)cc4)CC3)[nH]c2=O)cc1`, the “hERG current change (%, negative = inhibition) at 10uM” value is reported as 9.15%.

As for `Cc1ccc(NCc2nnc(SCC(N)=O)n2CC2CCCO2)c(C)c1` (stereo not shown), the “hERG current change (%, negative = inhibition) at 10uM” value is on record as 8.71%.

For `COc1ccccc1N1CCN(c2ncnc3sc(C(=O)NCC4CCCO4)c(C)c23)CC1` (stereo not shown), the “hERG current change (%, negative = inhibition) at 10uM” value turned out to be -5%.

In the case of `CCCCn1c(O)c(C=NCCN2CCCCC2)c(=O)[nH]c1=O`, the “hERG current change (%, negative = inhibition) at 10uM” value is listed as -2.31%.

Regarding `CCOC(=O)c1sc2ncnc(N3CCN(CC)CC3)c2c1C`, the “hERG current change (%, negative = inhibition) at 10uM” value is reported as -63.9%.

For the compound `COc1cccc(CNC(=O)CCC2CCCN(C(=O)c3cccc(Cl)c3)C2)c1` (stereo not shown), the “hERG current change (%, negative = inhibition) at 10uM” value is -20.9%.

For `CCOCCCNC(=O)CN1N=C(c2ccc(C)cc2)CCC1=O`, the “hERG current change (%, negative = inhibition) at 10uM” value was -73.9%.

As for `COc1ccc(C(=O)N/C(=C\c2cccc3ccccc23)C(=O)N2CCN(C)CC2)cc1`, the “hERG current change (%, negative = inhibition) at 10uM” value was -65.6%.

As for `Cc1cc(C)c(NC(=O)COC(=O)C2CCCCC2)c(C)c1`, the “hERG current change (%, negative = inhibition) at 10uM” value came out at 4.87%.

For the compound `COC(=O)c1c(NC(=O)CCN2CCOCC2)sc2c1CCCC2`, the “hERG current change (%, negative = inhibition) at 10uM” value is given as -26%.

For `CCCCn1c(=N)c(S(=O)(=O)c2ccc(Br)cc2)cc2c(=O)n3cccc(C)c3nc21`, the “hERG current change (%, negative = inhibition) at 10uM” value was 13%.

In the case of `CCN(CC)S(=O)(=O)c1ccc2c(c1)nc(SCC(=O)NCC1CCCO1)n2CC` (stereo not shown), the “hERG current change (%, negative = inhibition) at 10uM” value is listed as 3.12%.

For the compound `Fc1ccc(Cn2nnnc2CN2CCN(C3CCCC3)CC2)cc1`, the “hERG current change (%, negative = inhibition) at 10uM” value is -49.1%.

Regarding `Cc1ccc(N2CC(C(=O)Nc3ccc4c(c3)OCO4)CC2=O)cc1` (stereo not shown), the “hERG current change (%, negative = inhibition) at 10uM” value was 9.48%.

Regarding `CNc1c([N+](=O)[O-])cnn1-c1cccc(Cl)n1`, the “hERG current change (%, negative = inhibition) at 10uM” value is on record as 14.4%.

Regarding `CCC(=O)N1CCc2cc(Br)cc(S(=O)(=O)N3CCCCCC3)c21`, the “hERG current change (%, negative = inhibition) at 10uM” value is on record as -28.6%.

With `COc1ccc(CN2C(=O)CCC2(C)C(=O)NC2CCCCCC2)cc1` (stereo not shown), the “hERG current change (%, negative = inhibition) at 10uM” value is given as -13.8%.

As for `O=C(NCCc1ccccc1)C1CCN(S(=O)(=O)N2CCCCC2)CC1`, the “hERG current change (%, negative = inhibition) at 10uM” value is 2.19%.

With `CCN1C(=O)N(CC)C2C1N(C(C)=O)C(=O)N2C(C)=O` (stereo not shown), the “hERG current change (%, negative = inhibition) at 10uM” value was -6.42%.

In the case of `Cn1c(=O)n(C)c2cc([N+](=O)[O-])c(N3CCN(C(=O)C(C)(C)C)CC3)cc21`, the “hERG current change (%, negative = inhibition) at 10uM” value was -8.56%.

Turning to `O=C(COc1cccc2c1CCN(Cc1ccccc1)C2=O)N1CCCCC1`, the “hERG current change (%, negative = inhibition) at 10uM” value is reported as -15%.

Turning to `O=C(/C=C/c1ccccc1Cl)N1CCCN(C(=O)/C=C/c2ccccc2Cl)CC1`, the “hERG current change (%, negative = inhibition) at 10uM” value is given as -26.1%.

On to `O=C(NC1CC1)C1CCN(S(=O)(=O)c2cc([N+](=O)[O-])ccc2Cl)CC1`, for which the “hERG current change (%, negative = inhibition) at 10uM” value was -28%.

Take `CN=c1scc(C)n1/N=C/c1cc(Br)c(O)c(OC)c1`: the “hERG current change (%, negative = inhibition) at 10uM” value turned out to be 15.8%.

For the compound `CCOc1ccc2oc(C(=O)NCc3ccccc3CN3CCCC3)c(C)c2c1`, the “hERG current change (%, negative = inhibition) at 10uM” value was -66.2%.

In the case of `O=C(Nc1ccc(Oc2ccccc2)nc1)C1CCCCN1Cc1ccc(O)cc1` (stereo not shown), the “hERG current change (%, negative = inhibition) at 10uM” value stood at -25.2%.

Consider `Cc1nc(NCCc2ccc(S(N)(=O)=O)cc2)c2c3c(sc2n1)CCC3`, for which the “hERG current change (%, negative = inhibition) at 10uM” value is recorded as 8.64%.

As for `CCCCCCn1nc(C(=O)N(CC(C)C)c2c(N)n(CCCC)c(=O)[nH]c2=O)c2ccccc2c1=O`, the “hERG current change (%, negative = inhibition) at 10uM” value is given as -51.9%.

As to `CC(=O)N1CCC(C(=O)NCCOc2ccc(C)cc2)CC1`, the “hERG current change (%, negative = inhibition) at 10uM” value is on record as 7.67%.

Take `COc1ccc(C2=NOC(Cn3c(Cc4ccc(Cl)cc4)nc4c3c(=O)n(C)c(=O)n4C)C2)cc1` (stereo not shown): the “hERG current change (%, negative = inhibition) at 10uM” value was -22.1%.

For `CC1CCN(CCOc2ccccc2-c2ccccc2)CC1.O=C(O)C(=O)O`, the “hERG current change (%, negative = inhibition) at 10uM” value is reported as -58.6%.

Take `CCC(CC)C(=O)c1c[nH]c(C(=O)N2CCN(c3ccccc3F)CC2)c1`: the “hERG current change (%, negative = inhibition) at 10uM” value is recorded as 25.2%.

Consider `COc1ccc(N2CCN(C(=O)c3cc(C)on3)CC2)cc1`, for which the “hERG current change (%, negative = inhibition) at 10uM” value is on record as 6.64%.

Turning to `CC(C)c1ccc(-c2csc(NC(=O)c3cccs3)c2C(=O)O)cc1`, the “hERG current change (%, negative = inhibition) at 10uM” value is reported as 18.3%.

As for `CN(C)C(CNc1ncnc2sc3c(c12)CCCCC3)c1ccco1` (stereo not shown), the “hERG current change (%, negative = inhibition) at 10uM” value is given as -35.4%.

Take `CCOc1cccc(-c2nn3c(-c4ccccn4)nnc3s2)c1`: the “hERG current change (%, negative = inhibition) at 10uM” value is given as 6.33%.

Consider `COc1ccc(NC(=O)c2ccco2)cc1NC(=O)c1ccccc1F`, for which the “hERG current change (%, negative = inhibition) at 10uM” value amounted to 25.6%.

Consider `CCCC(C)C(=O)Nc1ccc(Cl)cn1` (stereo not shown), for which the “hERG current change (%, negative = inhibition) at 10uM” value was -7.45%.

As to `Cc1cc(NC(=O)Cn2nnc(-c3ccccc3NC(=O)c3ccccc3F)n2)no1`, the “hERG current change (%, negative = inhibition) at 10uM” value was 12.5%.

For `Cc1cc(C(=O)CSc2nc(N)cc(=O)[nH]2)c(C)n1CCc1ccc(F)cc1`, the “hERG current change (%, negative = inhibition) at 10uM” value was 1.93%.

As to `O=C(NC1CCCc2ccccc21)c1ccccc1` (stereo not shown), the “hERG current change (%, negative = inhibition) at 10uM” value is 3.92%.

As to `O=C(c1cccc(S(=O)(=O)N2CCOCC2)c1)N(Cc1ccc(F)cc1)Cc1ccco1`, the “hERG current change (%, negative = inhibition) at 10uM” value is on record as -88.4%.

For the compound `N/C(Cc1ccc([N+](=O)[O-])cc1)=N\OC(=O)c1ccc([N+](=O)[O-])cc1`, the “hERG current change (%, negative = inhibition) at 10uM” value is given as -57.6%.

In the case of `O=C(c1ccccc1CCc1ccccc1)N1CCCC1`, the “hERG current change (%, negative = inhibition) at 10uM” value is listed as 9.12%.

For `O=C(CN1CCCC1)Nc1ccc([N+](=O)[O-])cc1`, the “hERG current change (%, negative = inhibition) at 10uM” value was -22.6%.

Turning to `Cc1cccc(NC(=O)CN2CCN(CC(=O)Nc3ccc(-c4ccccc4)cc3)CC2)c1C`, the “hERG current change (%, negative = inhibition) at 10uM” value worked out at -17%.

For the compound `Cc1ccc(C)c2[nH]c(=O)c(C(c3nnnn3Cc3ccccc3)N3CCc4ccccc4C3)cc12` (stereo not shown), the “hERG current change (%, negative = inhibition) at 10uM” value is -9.12%.

`COc1cccc(C(=O)Nc2cc(=O)n(C)c(=O)n2C)c1OC`: the “hERG current change (%, negative = inhibition) at 10uM” value is reported as 13.1%.

As for `CC(C)c1ccc(NC(=O)CNC(=O)Cn2ccc3ccccc3c2=O)cc1`, the “hERG current change (%, negative = inhibition) at 10uM” value turned out to be 16.7%.

With `COc1ccc(C(=O)Nc2ccc(S(=O)(=O)Nc3nccnc3OC)cc2)cc1`, the “hERG current change (%, negative = inhibition) at 10uM” value was 8.73%.

For `COc1ccc(-n2nc(C(=O)c3cccs3)cc(-c3nc4ccccc4[nH]3)c2=N)cc1`, the “hERG current change (%, negative = inhibition) at 10uM” value was found to be -4.53%.

Consider `CCC1CCCCN1CCCNC(=O)c1cn(CC)c2ccc(S(=O)(=O)N3CCc4ccccc4C3)cc2c1=O` (stereo not shown), for which the “hERG current change (%, negative = inhibition) at 10uM” value is listed as -72%.

As to `CCN(CC(=O)NC(C)C)C(=O)c1ccc(S(=O)(=O)N(C)c2ccccc2OC)cc1`, the “hERG current change (%, negative = inhibition) at 10uM” value is -2.53%.

Regarding `CN1CCN(C(=O)c2cc([N+](=O)[O-])cc([N+](=O)[O-])c2)CC1`, the “hERG current change (%, negative = inhibition) at 10uM” value is given as 16.7%.

For the compound `Cc1cc(N2CCN(Cc3nc(-c4ccc(F)cc4)oc3C)CC2)cc(C)n1`, the “hERG current change (%, negative = inhibition) at 10uM” value is -53.8%.

Regarding `COc1ccccc1N1CCN(C(=O)CSc2nnc3c4ccccc4nc(Cc4ccccc4)n23)CC1`, the “hERG current change (%, negative = inhibition) at 10uM” value was -4.18%.

`O=C(c1cccc(S(=O)(=O)Nc2ccccc2Cl)c1)N1CCC1`: the “hERG current change (%, negative = inhibition) at 10uM” value was found to be -0.443%.

In the case of `COc1ccc(CC(C)N2CCN(c3cccc(C(F)(F)F)c3)CC2)cc1OC` (stereo not shown), the “hERG current change (%, negative = inhibition) at 10uM” value is given as -65.9%.
